What is called inhibition is the change of the read-out against control, counted positive when it falls.

For 20 compounds, growth inhibition, inhibition and outcome results are on record in PubChem BioAssay.

Values without a mark were called inactive. For some of these results: Results with a measured potency or affinity are listed apart. Activity calls are given as the source filed them. Unless noted, no rule for the calls is given here.

Experiment [1] can be described thus: antimalarial activity against Dd2 strain (AID 2302;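 active = growth inhibition above 50% at the single 2 µM test dose, taken to imply half-maximal potency below 2 µM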;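 also: 0% = DMSO untreated growth and 100% = chloroquine plus artemisinin killed control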). As to conditions: P. falciparum Dd2 in RBCs, LDH growth readout, 72 h; at 2 µM; stronger effect = higher value.
Experiment [2] in a line: HepG2 cytotoxicity, primary screen, cytotoxicity control for P. falciparum antimalarial project, cell-based, ATP luminescence (AID 2303;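 active = inhibition above 50%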;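 also: 0% = DMSO wells and 100% = digitonin-killed cells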). Particulars: HepG2 viability, 24-48 h, at 10 µM, stronger effect = higher value.
The target of experiment [3] is L-lactate dehydrogenase (Plasmodium falciparum (isolate CDC / Honduras)) (UniProt Q27743). Briefly: PfLDH activity inhibition – cell lysate, 3D7 strain, counter-screen for P. falciparum growth inhibition project (AID 2304).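 Also: 0% = vehicle and 100% = reference inhibitor.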 As to conditions: P. falciparum 3D7 crude extract, LDH APAD/NBT absorbance; at 2 µM; stronger effect = higher value.
Experiment [4] is described as follows: inhibition of 3D7 malaria parasite growth – strain 3D7 (AID 2306).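 Also: 0% = DMSO wells and 100% = chloroquine plus artemisinin control wells.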 As to conditions: P. falciparum 3D7 erythrocytic growth, LDH absorbance, 72 h; at 2 µM; stronger effect = higher value.
Experiment [5] addresses Calcium-dependent protein kinase 1 (Plasmodium falciparum (isolate 3D7)) (UniProt P62344). Briefly: PfCDPK1 kinase inhibitors, biochemical, TCAMS library (AID 1159585; cut-off not given, nearly all actives have IC50 up to about 0.98 µM;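 also: inhibitors leave more ATP so luminescence rises with inhibition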). As to conditions: recombinant PfCDPK1, Kinase-Glo ATP depletion luminescence. On the technique in general: Kinase-Glo reads ATP consumption through a luciferase reaction.
Experiment [6] concerns the target Plasmodium falciparum protein kinase 6 (PK6, PF3D7_1337100) (UniProt Q8IDW1). Briefly: PfPK6 kinase inhibitors, biochemical, TCAMS library (AID 1159586). Particulars: recombinant PfPK6, Kinase-Glo ATP depletion luminescence.
Experiment [7] deals with Protein kinase 7 (PK7), Plasmodium falciparum 3D7 (PF3D7_0213400) (UniProt Q7YTF7). Briefly: inhibition of Plasmodium PK7 catalytic activity – biochemical, TCAMS antimalarial set, Kinase-Glo luminescence (AID 1159587). Particulars: recombinant PfPK7, Kinase-Glo ATP depletion luminescence.
The target of experiment [8] is Calcium-dependent protein kinase 4 (Plasmodium falciparum (isolate 3D7)) (UniProt Q8IBS5). The experiment is described as follows: PfCDPK4 kinase inhibitors, biochemical, TCAMS library (AID 1159588; cut-off not given, nearly all actives have IC50 up to about 0.91 µM). As to conditions: recombinant PfCDPK4, Kinase-Glo ATP depletion luminescence.
Chain of Calcium-dependent protein kinase 4 (Plasmodium falciparum (isolate 3D7)) (Q8IBS5 whole entry, looked up): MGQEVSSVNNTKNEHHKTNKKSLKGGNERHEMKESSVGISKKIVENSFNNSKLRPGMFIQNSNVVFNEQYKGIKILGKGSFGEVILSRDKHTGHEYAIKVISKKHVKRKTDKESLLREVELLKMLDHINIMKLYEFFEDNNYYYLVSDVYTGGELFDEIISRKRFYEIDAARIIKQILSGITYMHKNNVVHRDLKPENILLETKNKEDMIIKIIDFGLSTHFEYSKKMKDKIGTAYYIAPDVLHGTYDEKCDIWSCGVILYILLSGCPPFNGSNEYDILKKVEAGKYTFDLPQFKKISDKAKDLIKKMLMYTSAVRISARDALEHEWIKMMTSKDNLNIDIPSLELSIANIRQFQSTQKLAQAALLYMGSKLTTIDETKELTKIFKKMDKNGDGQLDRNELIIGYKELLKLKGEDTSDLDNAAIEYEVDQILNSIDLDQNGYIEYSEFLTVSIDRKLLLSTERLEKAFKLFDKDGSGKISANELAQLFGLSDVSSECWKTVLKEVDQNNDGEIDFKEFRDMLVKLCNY

Chain of Plasmodium falciparum protein kinase 6 (PK6, PF3D7_1337100) (Q8IDW1 1-305): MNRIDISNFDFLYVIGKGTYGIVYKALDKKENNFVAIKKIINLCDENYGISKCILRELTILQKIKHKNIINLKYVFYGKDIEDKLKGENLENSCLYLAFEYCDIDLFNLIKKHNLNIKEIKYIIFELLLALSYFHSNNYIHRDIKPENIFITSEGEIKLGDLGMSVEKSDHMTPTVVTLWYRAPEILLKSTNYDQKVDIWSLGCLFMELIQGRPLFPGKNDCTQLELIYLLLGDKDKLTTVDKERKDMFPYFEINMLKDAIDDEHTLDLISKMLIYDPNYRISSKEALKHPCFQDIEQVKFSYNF
Chain of Calcium-dependent protein kinase 1 (Plasmodium falciparum (isolate 3D7)) (P62344 whole entry, looked up): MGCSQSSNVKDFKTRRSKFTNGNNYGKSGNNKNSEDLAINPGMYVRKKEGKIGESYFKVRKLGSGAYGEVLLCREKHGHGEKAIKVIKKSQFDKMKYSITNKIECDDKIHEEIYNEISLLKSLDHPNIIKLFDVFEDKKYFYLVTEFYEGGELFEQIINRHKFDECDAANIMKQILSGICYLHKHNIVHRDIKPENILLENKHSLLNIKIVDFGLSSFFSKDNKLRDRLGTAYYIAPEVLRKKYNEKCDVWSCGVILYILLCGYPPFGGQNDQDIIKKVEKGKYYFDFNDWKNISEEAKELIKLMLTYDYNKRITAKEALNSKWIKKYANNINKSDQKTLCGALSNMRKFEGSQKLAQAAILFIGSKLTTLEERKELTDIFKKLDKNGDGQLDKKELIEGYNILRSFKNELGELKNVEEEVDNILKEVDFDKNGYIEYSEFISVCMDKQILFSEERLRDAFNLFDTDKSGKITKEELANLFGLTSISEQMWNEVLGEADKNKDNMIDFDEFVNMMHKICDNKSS
Chain of Protein kinase 7 (PK7), Plasmodium falciparum 3D7 (PF3D7_0213400) (Q7YTF7 1-343): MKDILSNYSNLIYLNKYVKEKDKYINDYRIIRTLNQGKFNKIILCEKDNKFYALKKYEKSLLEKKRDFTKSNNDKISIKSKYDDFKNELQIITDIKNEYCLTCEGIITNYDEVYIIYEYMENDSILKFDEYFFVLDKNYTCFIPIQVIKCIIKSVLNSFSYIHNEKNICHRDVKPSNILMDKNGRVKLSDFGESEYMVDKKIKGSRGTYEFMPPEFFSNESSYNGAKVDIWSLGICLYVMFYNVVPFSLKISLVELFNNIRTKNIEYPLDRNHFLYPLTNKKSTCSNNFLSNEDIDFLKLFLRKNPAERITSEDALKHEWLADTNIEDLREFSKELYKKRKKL
Chain of L-lactate dehydrogenase (Plasmodium falciparum (isolate CDC / Honduras)) (Q27743 whole entry, looked up): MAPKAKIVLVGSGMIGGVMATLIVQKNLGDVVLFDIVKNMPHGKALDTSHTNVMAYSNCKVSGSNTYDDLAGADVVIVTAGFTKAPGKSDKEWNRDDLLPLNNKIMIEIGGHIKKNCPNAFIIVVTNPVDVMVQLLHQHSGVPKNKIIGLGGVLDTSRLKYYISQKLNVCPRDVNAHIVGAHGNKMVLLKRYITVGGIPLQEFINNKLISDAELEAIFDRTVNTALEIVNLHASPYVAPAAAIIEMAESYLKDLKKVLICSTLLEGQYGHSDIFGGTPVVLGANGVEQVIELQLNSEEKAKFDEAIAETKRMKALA

With `N#Cc1cccc(C(=O)Nc2ccc(-c3cccc(CN4CCCC4)c3)cc2)c1`, the growth inhibition in experiment [1] was 79% (active); in experiment [4], 101% (active). The inhibition in experiment [2] was 15%; in experiment [3], 2%. The result in experiment [5], in experiment [6], in experiment [7] and in experiment [8] was inactive.

Consider `COc1ccc2ncc(C#N)c(CCN3CCC(NCc4cnc5c(c4)OCCO5)CC3)c2n1`, for which the growth inhibition in experiment [1] is 24%; in experiment [4] it was 91% (active). Besides, the inhibition in experiment [2] was 3%; in experiment [3] it was -3%. The result in experiment [5], in experiment [6], in experiment [7] and in experiment [8] was inactive.

For the compound `CN(C(=O)Cc1ccc(Cl)c(Cl)c1)C1CCN(CCCCCNC(=O)/C=C/c2ccc(Cl)c(Cl)c2)CC1`, the growth inhibition in experiment [1] was 13%; in experiment [4], 84% (active). The figures for the inhibition in experiment [2] and in experiment [3] were 87% (active) and -4%, respectively. In addition, the result in experiment [5], in experiment [6], in experiment [7] and in experiment [8] was inactive.

For the compound `O=C(/C=C/c1ccc(Cl)c(Cl)c1)NCCCCCN1CCCN(C(=O)Nc2ccc(Br)cc2)CC1`, the growth inhibition in experiment [1] was -4%; in experiment [4], 99% (active). Also, the values for the inhibition in experiment [2] and in experiment [3] were 38% and 0%, respectively. Further, the outcome in experiment [5], in experiment [6], in experiment [7] and in experiment [8] was inactive.

Take `C=CCNc1cc(-c2ccccn2)nc(-c2ccccn2)n1`: the growth inhibition in experiment [1] was 79% (active); in experiment [4] it was 94% (active). The results for the inhibition in experiment [2] and in experiment [3] were 78% (active) and -2%, respectively. In addition, the result in experiment [5], in experiment [6], in experiment [7] and in experiment [8] was inactive.

On to `Cc1cccc(NC(=O)Nc2ccc(I)c(OCCN(C)C)c2)c1C`, for which the growth inhibition in experiment [1] is 17%; in experiment [4] it was 96% (active). Further, the inhibition in experiment [2] is 13%; in experiment [3] it was 1%. In addition, the result in experiment [5], in experiment [6], in experiment [7] and in experiment [8] was inactive.

Take `Cc1ccc2nc(Cl)c3cc(C(=O)NCCCN4CCCC4)sc3c2c1`: the growth inhibition is 40% in experiment [1] and 89% (active) in experiment [4]. In addition, the inhibition in experiment [2] was 26%; in experiment [3] it was 0%. Further, the result in experiment [5], in experiment [6], in experiment [7] and in experiment [8] was inactive.

Take `Cc1cccc(NC(=O)c2cnc(N3CCN(c4ccncc4)CC3)c(Cl)c2)c1`: the figures for the growth inhibition in experiment [1] and in experiment [4] were 54% (active) and 100% (active), respectively. In addition, the inhibition in experiment [2] was 36%; in experiment [3], -2%. In addition, the outcome in experiment [5], in experiment [6], in experiment [7] and in experiment [8] was inactive.

With `COc1cc(OC)cc(-c2nn(-c3ccc([N+](=O)[O-])cc3C#N)c(=S)n2CC2CCCO2)c1` (stereo not given), the growth inhibition was 75% (active) in experiment [1] and 98% (active) in experiment [4]. Also, the figures for the inhibition in experiment [2] and in experiment [3] were 9% and 0%, respectively. Moreover, the result in experiment [5], in experiment [6], in experiment [7] and in experiment [8] was inactive.

With `CCN1CCN(Cc2ccc(-c3ccc(NS(=O)(=O)c4cccc5cccnc45)cc3)cc2)CC1`, the growth inhibition was 42% in experiment [1] and 90% (active) in experiment [4]. In addition, the inhibition is 29% in experiment [2] and -2% in experiment [3]. For the same compound, the result in experiment [5], in experiment [6], in experiment [7] and in experiment [8] was inactive.

Consider `COc1ccc(N2CCN(C(CNC(=O)C3CCCCC3)c3ccc4c(c3)OCO4)CC2)cc1` (stereo not given), for which the figures for the growth inhibition in experiment [1] and in experiment [4] were 83% (active) and 92% (active), respectively. The inhibition was 1% in experiment [2] and -1% in experiment [3]. Further, the result in experiment [5], in experiment [6], in experiment [7] and in experiment [8] was inactive.

For the compound `COc1ccc2ncc(F)c(CCN3C[C@H](CNCc4ccc5c(n4)NC(=O)CS5)[C@H](O)C3)c2c1`, the figures for the growth inhibition in experiment [1] and in experiment [4] were 34% and 92% (active), respectively. Also, the inhibition in experiment [2] and in experiment [3] was -3% in each case. Further, the result in experiment [5], in experiment [6], in experiment [7] and in experiment [8] was inactive.

Regarding `COc1cc(NC(=O)c2sc(-c3ccc(Cl)cc3)cc2NC(=O)c2ccncc2)ccc1OCCN1CCCC1`, the growth inhibition in experiment [1] and in experiment [4] was 100% (active) throughout. The inhibition in experiment [2] was 100% (active); in experiment [3] it was 3%. For the same compound, the result in experiment [5], in experiment [6], in experiment [7] and in experiment [8] was inactive.

Consider `Cc1cccc(Cn2c(C(N)=O)nn(-c3ccc([N+](=O)[O-])cc3C#N)c2=S)c1`, for which the growth inhibition in experiment [1] was 48%; in experiment [4], 101% (active). Moreover, the inhibition in experiment [2] was 1%; in experiment [3] it was 2%. Also, the outcome in experiment [5], in experiment [6], in experiment [7] and in experiment [8] was inactive.

As to `CC1(C)Cc2c([nH]c3ccccc23)C(CCCCCCCCC2=NC(C)(C)Cc3c2[nH]c2ccccc32)=N1`, the growth inhibition in experiment [1] is 88% (active); in experiment [4], 99% (active). The inhibition is 100% (active) in experiment [2] and -1% in experiment [3]. Moreover, the outcome in experiment [5], in experiment [6], in experiment [7] and in experiment [8] was inactive.

Regarding `O=C(Cc1ccccn1)Nc1cccc(-c2cccc(-c3nc4ccc(C(F)(F)F)cc4[nH]3)c2)c1`, the growth inhibition in experiment [1] is 22%; in experiment [4], 95% (active). Also, the results for the inhibition in experiment [2] and in experiment [3] were 26% and -2%, respectively. Further, the result in experiment [5], in experiment [6], in experiment [7] and in experiment [8] was inactive.

Consider `CNS(=O)(=O)c1ccc2c(c1)nc(C1CCN(CC3CCC(NC(=O)/C=C/c4ccc(Cl)c(Cl)c4)CC3)CC1)n2C` (stereo not given), for which the growth inhibition in experiment [1] is 96% (active); in experiment [4], 102% (active). The inhibition in experiment [2] was 5%; in experiment [3] it was -2%. Besides, the outcome in experiment [5], in experiment [6], in experiment [7] and in experiment [8] was inactive.

Turning to `COc1ccc2ncc(F)c(CCN3CCC(NCc4cc(F)c5c(c4)OCCO5)CC3)c2n1`, the values for the growth inhibition in experiment [1] and in experiment [4] were 67% (active) and 100% (active), respectively. Besides, the inhibition is 15% in experiment [2] and -5% in experiment [3]. In addition, the outcome in experiment [5], in experiment [6], in experiment [7] and in experiment [8] was inactive.

For `CCOC(=O)C1=C(C)NC2=C(C(=O)CC(C)(C)C2)C1c1ccc(Br)cc1` (stereo not given), the growth inhibition in experiment [1] was 66% (active); in experiment [4], 90% (active). For the same compound, the inhibition in experiment [2] was 0%; in experiment [3], 2%. Also, the result in experiment [5], in experiment [6], in experiment [7] and in experiment [8] was inactive.

`CC(=O)Nc1cccc(/C=C/C(=O)N2CCC(N3CCCCC3)CC2)c1`: the growth inhibition in experiment [1] is 0%; in experiment [4], 96% (active). The inhibition in experiment [2] and in experiment [3] was 1% throughout. Further, the outcome in experiment [5], in experiment [6], in experiment [7] and in experiment [8] was inactive.
